# LGR2 inh – inhibitors of bursicon-induced Drosophila LGR2 receptor cAMP signaling; 0.35% of 380,000 active; inhibition, % at 9.99 µM; HEK293 LGR2, CRE-luciferase, bursicon-stimulated, 4 h;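 active means drop in luminescence signal, shown as inhibition above about 50% in the replicate tests, limit read from the data, passing the limit was not always enough; inconclusive means probably only some replicates passing the limit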;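 further: agonist challenge used bursicon conditioned medium at about half maximal strength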
# TROY NFkB inh – inhibitors of TROY-dependent NF-kB signaling. Q293 LMP1-TROYcd NF-kB luciferase reporter, 4 h. inhibition, % at 10 µM. 0.98% of 360,000 active. AID 1347056;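 active means compounds whose plate-normalised and pattern-corrected inhibition of the luciferase reporter signal at the single screening dose is 50% or more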
# EWS-Fli block – inhibitors of EWS/Fli oncoprotein transcriptional activity | A673 NR0B1-luciferase reporter, viability-normalised | AID 651661 | 0.67% of 350,000 active | inhibition, % at 12.6 µM;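 active means mean inhibition of at least 50% after viability correction, with every replicate also passing that limit; inconclusive means mean reaches 50% but only one of two replicates passes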;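 further: firefly luciferase signal divided by Alamar Blue viability fluorescence both relative to DMSO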
# TWEAK Fn14 block – inhibitors of TWEAK-Fn14 interaction signaling; TWEAK-stimulated Fn14 reporter cells, luciferase luminescence, 8 h; inhibition, % at 10 µM; 2% of 360,000 active; AID 1159606; in the data active means inhibition above about 50%
# EBV LMP1 NFkB – reduces LMP1-driven NF-kappaB luciferase signal; inhibition, % at 12.5 µM; AID 504558; LMP1-induced NF-kappaB luciferase reporter cells, luminescence; 0.69% of 350,000 active; in the data active means inhibition above about 41%; inconclusive means no clear call, values can overlap the other calls
# Hits are given with their value; – = inactive; ? = inconclusive; · = no result shown. Most compounds without a hit are left out; they make up all but 2.5% or so of the library.
SMILES,LGR2 inh,TROY NFkB inh,EWS-Fli block,TWEAK Fn14 block,EBV LMP1 NFkB
CC(=O)N(C)C[C@@H]1Oc2cc(C#CCC3CCCC3)ccc2S(=O)(=O)N([C@H](C)CO)C[C@H]1C,–,·,–,·,·
O=C(Nc1cccc(-c2csc(Nc3ccc(Cl)cc3)n2)c1)c1cc([N+](=O)[O-])cc(C(F)(F)F)c1,–,–,–,51,–
COc1ccc(NC(=O)CSc2nc(C)c3c(c2C#N)CCCC3)cc1,·,–,·,–,–
NC(=O)c1c(-c2ccc(Cl)cc2Cl)csc1NC(=O)Cc1ccccc1,–,–,–,76.1,–
CN1/C(=C\C(=O)CSc2nnc(N)s2)C(C)(C)c2ccccc21,–,–,–,–,–
O=C(N/N=C/c1ccc2cccnc2c1)c1ccco1,–,–,–,52,–
CO[C@H]1CC[C@H]2CCN(C)C(=O)[C@@H](C)N(C)C(=O)c3cccc(C#N)c3OC[C@H]1O2,–,·,–,·,·
CCC(=O)Nc1nc2ccc3sc(C)nc3c2s1,–,–,–,69,–
CCN(CC)c1ccc(-c2nnc(SCC(=O)Nc3ccccc3C#N)n2-c2ccccc2)cc1,·,·,·,75,–
C[C@H]1CCCCO[C@H](CN(C)S(=O)(=O)c2ccc(F)cc2)[C@@H](C)CN([C@@H](C)CO)C(=O)c2cc(NC(=O)Nc3ccc(C(F)(F)F)cc3)ccc2O1,–,·,–,·,·
CC(C)C#Cc1cnc2c(c1)C(=O)N([C@@H](C)CO)C[C@@H](C)[C@H](CN(C)Cc1ccccn1)O2,–,·,–,·,·
NC(=O)[C@H]1[C@@H]2C(=O)O[C@@H](c3ccccc3)[C@@H](c3ccccc3)N2[C@@H](c2ccc(O)cc2)[C@]12C(=O)Nc1ccc(C#CC3(O)CCCCCC3)cc12,·,·,–,·,·
COc1ccc(CN(C)C[C@H]2OCCCC[C@@H](C)Oc3ccc(NS(=O)(=O)c4ccc(OC)cc4)cc3C(=O)N([C@H](C)CO)C[C@H]2C)cc1,–,·,·,·,·
Cc1noc(C)c1S(=O)(=O)Nc1ccc2c(c1)C(=O)N([C@H](C)CO)C[C@@H](C)[C@@H](CN(C)Cc1ccc(Oc3ccccc3)cc1)O2,–,·,67,·,·
Nc1ccc(-c2nc3ccc(N)cc3s2)cc1,53,–,–,74,–
O=C1C(Cl)=C(NCCN2CCCCC2)C(=O)c2ccccc21,·,53.6,·,92.9,–
CC[C@H](C)Cc1cn([C@@H](CCCCN)C(=O)NCCCCCCCCCCC(=O)N2CCNCC2)nn1,–,–,–,–,–
N#Cc1c(NC(=O)CSc2ncn[nH]2)sc2c1CCCCC2,–,–,·,75.4,–
CCC1=Nc2cc(C(=O)NCc3cccnc3)ccc2Sc2ccc(C)cc21,–,–,65,–,–
Clc1ccc(OCc2cc(-c3ccccc3)no2)c(Cl)c1,·,–,·,62,–
COc1ccc(-c2nc(CN3CCC(C(=O)N4CCOCC4)CC3)c(C)o2)cc1OC,–,–,·,–,–
O=C(Nc1ccc(Br)c(C(F)(F)F)c1)c1ccc(C(F)(F)F)cc1,–,–,–,63,·
COc1cc(C(=O)O/N=C(\N)c2cccc([N+](=O)[O-])c2)cc(OC)c1OC,–,–,–,62,–
CO[C@@H]1CN(C)C(=O)c2cc(NC(=O)C3CC3)ccc2OC[C@H](C)N(C(=O)Cc2ccccn2)C[C@@H]1C,–,·,–,·,·
O=C(N/N=C/c1cccc(F)c1)c1c(O)c2c([nH]c1=O)CCCC2,–,53.3,·,–,–
SMILES,LGR2 inh,TROY NFkB inh,EWS-Fli block,TWEAK Fn14 block,EBV LMP1 NFkB
CC1CN(c2nc3ccccn3c(=O)c2/C=C(\C#N)C(N)=O)CC(C)O1 (stereo not given),–,–,–,91,–
Cc1c([N+](=O)[O-])c2ccc(O)cc2n1-c1ccccc1,–,–,–,56.1,–
O=C(NC1CCCC1)N1CC2(C1)[C@H](c1ccccc1)[C@@H](CO)N2CC1CCOCC1,–,·,–,·,·
COc1ccc(CCn2c(N)c(S(=O)(=O)c3cccs3)c3nc4ccccc4nc32)cc1OC,–,–,–,–,–
O=C(CSc1nc2nc(-c3cccs3)cc(C(F)(F)F)c2c(=O)[nH]1)Nc1ccc(F)c(F)c1,–,–,–,69.8,–
COc1cc(/C=N/Nc2nc3ccccc3o2)cc(OC)c1O,·,–,·,–,–
COc1ccc(CN(C)C[C@H]2OCCCC[C@@H](C)Oc3ccc(NS(=O)(=O)c4ccc(OC)cc4)cc3C(=O)N([C@@H](C)CO)C[C@@H]2C)cc1,–,·,69,·,·
COc1ccc(NC(C)=O)cc1S(=O)(=O)Nc1ccc2c(c1)OCCO2,–,53,–,57,–
Cc1ccc(C(=O)Nc2ccc(N3CCCCC3)cc2)cc1,·,–,–,–,–
CNC(=O)C[C@H]1CC[C@@H]2[C@H](COc3ccc(NC(=O)c4ccccc4OC)cc3C(=O)N2C)O1,–,·,–,·,·
Cc1ccc(NC(=O)CN2C(=O)C3CCCCN3C(=O)c3ccccc32)cc1 (stereo not given),–,·,·,52.6,–
COc1ccc(C(CC(=O)c2ccc(C)cc2)C(C#N)C#N)cc1OC (stereo not given),53,–,·,88,–
O=C(Nc1ccc(NC(=O)C2CC2)cn1)c1ccccc1,–,–,–,54.0,–
Cc1cc(C)n2c(SC(C)C(=O)NC3(C#N)CCCCC3)nnc2n1 (stereo not given),–,–,–,67,–
CCC1=C(CC2NCCc3ccccc32)CC2c3cc(OC)c(OC)cc3CCN2C1 (stereo not given),70,–,–,–,–
C[C@@H]1CN([C@H](C)CO)C(=O)Cc2cc(NS(C)(=O)=O)ccc2O[C@@H]1CN(C)C(=O)Nc1ccc(C(F)(F)F)cc1,·,·,–,·,·
O=C(Nc1ccc(S(=O)(=O)N2CCc3ccccc32)cc1)c1ccc2c(c1)OCO2,·,–,·,58,–
COCc1cc(C)nc(SCC(=O)Nc2nc(C)cs2)c1C#N,–,–,62,–,–
COc1ccc(Cl)cc1NC(=O)c1cnc2n(c1=O)CCS2,–,–,–,53,–
Cc1cccc(S(=O)(=O)N2C[C@H](O)COC[C@@H]3O[C@H](CC(=O)NCc4ccncn4)CC[C@H]32)c1,–,·,–,·,·
OC1CCN(c2c3c(nc4cc(-c5cccc(F)c5)nn24)CCCC3)CC1,–,–,–,–,–
CC(C)(C)OC(=O)N(Cc1ccccc1)Cc1ccc(OCc2cccc(NC(=O)C3CC3)c2)cc1,–,–,–,57,–
C=CCn1c(SCC(=O)N2CCCCCC2)nc2ccccc2c1=O,–,–,–,72.5,–
COc1ccccc1C(=O)Nc1ccc2c(c1)C(=O)N(C)C[C@@H](OC)[C@H](C)CN(C)[C@@H](C)CO2,–,·,–,·,·
O=S(=O)(N[C@@H]1CC[C@H](CCn2cc(C3(O)CCCC3)nn2)O[C@H]1CO)c1ccc(F)cc1,–,·,–,·,·
CC(Nc1nc(-c2ccc(Cl)cc2)cs1)c1nc2cc(Cl)c(N3CCCCC3)cc2n1CCOCCO (stereo not given),?,–,–,54,–
O=C(NCC[C@H]1CC[C@@H](NC(=O)C2CCCCC2)[C@@H](CO)O1)c1cc(Cl)cc(Cl)c1,–,·,–,·,·
COc1cc(C=O)ccc1OCCCOc1ccccc1C(=O)O,·,83.9,·,101.6,–
Cc1ccc(S(=O)(=O)N(C)C[C@H]2Oc3ccc(NC(=O)Nc4ccc(F)cc4)cc3CC(=O)N([C@H](C)CO)C[C@@H]2C)cc1,–,·,–,·,·
O=C(O)[C@@H]1[C@@H](CO)[C@@H]2Cn3c(ccc(/C=C/c4ccccc4)c3=O)[C@@H]2N1C(=O)C1CCCC1,–,·,–,·,·
